# Hits are enriched below; roughly 2.2% of the tested compounds scored in any of these assays.
# aSyn rescue: qHTS of alpha-syn Inhibitors; Yeast expressing alpha-synuclein, growth rescue, BacTiter-Glo, 24 h; Potency, µM (highest dose often 46.1 µM), without a hit: at the top dose growth rescue (activation), actives largely listed as activators; hit rate 0.14% among 370,000; further: % of control where 0% means no effect; nearly all actives have a fitted effect of over 65% in size
#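 Screening used galactose-induced yeast with toxic alpha-synuclein levels, exposed to compound for 24 hr at 30 deg C. Cell growth, read with BacTiter-Glo luminescence, gave the measured signal.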
# TDP43 rescue: qHTS of TDP-43 Inhibitors; TDP-43 expressing yeast growth rescue, BacTiter-Glo, 24 h; Potency, µM (series often up to 46.1 µM), for inactives: at the highest dose growth rescue (activation), usual class: activators; hit rate 1.8% among 410,000; AID 652104, 2013; further: % of control where 0% means no effect; nearly all actives have a fitted effect of over 50% in size
#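 Yeast cells expressing TDP-43 under galactose induction are exposed to compounds for 24 hr at 30 deg C. BacTiter-Glo luminescence measures growth, so protective compounds score as activators.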
# Abeta yeast res: qHTS for compounds that reverse cellular toxicity of Amyloid beta (A-beta) peptide in yeast: Primary Screen; AID 1347071, 2019; Potency, µM (doses to about 46.1 µM), most hits filed as activators; yeast expressing A-beta42, growth rescue, OD600, 48 h; response scale: 0% DMSO, 100% iron-clioquinol control; hit rate 0.063% among 410,000; further: nearly all actives have a fitted effect of over 55% in size
#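 Growth rescue measured by 600 nm absorbance after 48 h yeast culture at 30 C with compound. Values normalized between DMSO and an equimolar ferric chloride plus clioquinol control.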
# FUS suppressor: qHTS for Suppressors of FUS Proteinopathy: Primary screen using FUS-linked yeast assay | Potency, µM (highest dose often 76.6 µM), usual class: activators | hit rate 0.24% among 390,000 | S. cerevisiae FUS-expressing, growth rescue, OD600, 24 h;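 further: plate controls were DMSO vehicle for no effect and reference control for full effect; nearly all actives have a fitted effect of over 55% in size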
#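 Cultures pregrown in 2.5% raffinose medium are shifted to minimal medium containing 2% galactose to express toxic FUS. Compounds are tested at several concentrations. After 24hr at 30C, growth is quantified at 600 nm absorbance.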
# Mito fusion act: qHTS Assay for Small Molecule Inhibitors of Mitochondrial Division or Activators of Mitochondrial Fusion | S. cerevisiae fusion-defective mutant growth rescue, CellTiterGlo 48 h | hit rate 0.23% among 320,000 | Potency, µM (top dose mostly 46.1 µM), for inactives: top-dose growth rescue (activation), most hits filed as activators; further: % of control where 0% means no effect; nearly all actives have a fitted effect of over 45% in size
#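 Temperature-sensitive fusion-defective S. cerevisiae (e.g. fzo1-1, mgm1-5) were grown with compound in YPEG medium (3% ethanol, 3% glycerol) for 48 hours at 37C. Growth rescue was measured as viability by CellTiterGlo luminescence after 10 minutes at ambient.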
# * marks the source's active call; other numbers are inactive results; i = inactive; ? = inconclusive; . = no result given; [ ] = remark or other dose. The call rests on the fitted dose curve; in most records, active means well fitted curve in the direction sought with a large enough effect; inconclusive means small, poorly fitted or top-dose-only effect, or another doubt; inactive means no such curve, though single readings can be large; an effect the other way counts as inactive or inconclusive. Potency means the concentration at half of the fitted maximal effect.
SMILES,aSyn rescue,TDP43 rescue,Abeta yeast res,FUS suppressor,Mito fusion act
Cc1ccc(C)c(NC(=O)N2CCN(C)c3ncccc32)c1,.,11.7%,i,i,.
CNC(=S)N1N=C(c2ccc(OC)cc2)CC1c1ccc(Cl)cc1Cl (configuration not stated),14.7%,12.1%,i,i,-2.2%
CCc1nc(-c2cc(S(=O)(=O)N3CCN(c4ccccc4OC)CC3)ccc2OC)no1,.,15.4%[9.22 µM],i,i,.
Cc1ccc(S(=O)(=O)N(CCc2ccccc2)CC(=O)N2CCOCC2)cc1,.,.,.,i,.
Cc1nn2c(=O)cc(COC(=O)c3cccs3)nc2s1,.,6.7%,i,i,.
CN(C(=O)CSc1ncnc2ccccc12)C1CCCCC1,4.4%,12.6µM*,i,i,0.5%
CCN(C(=O)[C@@H]1CCCN1C(=O)c1cccs1)c1nc2cc(Cl)ccc2s1,3.3%,12.6µM*,i,i,?
O=C(NCc1ccccc1)c1c2c(nc3ccccc13)C(=O)N(C1CCCCC1)C2,.,15.5%,i,i,.
Cc1cc(C)cc(Cn2c3ccc(NC(=S)NC4CCCCC4)cc3c(=O)n2C)c1,-8.8%,17.1%,i,28.2µM*,.
CCOC(=O)c1ccc(NC(=O)CSc2nnc(CNC(=O)c3ccc(OC)cc3)n2CC)cc1,.,-13.7%,i,i,.
Cc1ccc(C(=O)/C=C/C(=O)O)cc1,3.16µM*,-71.0%,i,i,-9.6%
Nc1cc(=O)nc(SCC(=O)N(C2CCCCC2)C2CCCCC2)n1-c1ccccc1,-3.8%,-14.3%,i,28.2µM*,0.7%
COc1ccccc1CNC(=O)C1CCCN(S(=O)(=O)c2ccc3c(c2)oc(=O)n3C)C1 (configuration not stated),.,-15.6%,i,i,.
CCCc1cc(C(=O)Cc2ccc(F)cc2)c(O)cc1O,-49.7%,?,i,i,?
COc1ccc(-n2c(SCC(=O)NC3CCCCC3)nc3c([nH]c4ccccc43)c2=O)cc1,-6.5%,20.4%,i,i,.
COc1ccc(N2CCCN(CC(=O)Nc3ccc(Cl)c(Cl)c3)CC2)cc1,.,.,.,i,.
O=c1c2ccccc2nc(/C=C/c2cccc3ccccc23)n1-c1ccc(F)cc1F,.,9.5%,i,31.6µM*,.
CCOC(=O)C1=C(C)NC(C)=C(C(=O)OCC)C1c1c(F)c(F)c(F)c(F)c1F,-86.3%,.,.,.,2.31µM*
COc1ccc(-c2ccc(CN3C(C)C(=O)N(Cc4cn(CCC5OCCO5)nn4)CCS3(=O)=O)cc2)cc1 (configuration not stated),-3.3%,?,i,?,.
CCc1cccc(NC(=O)c2cnn(-c3ccccc3)c2C)c1,-17.9%,0.0%,i,i,-13.6%
Cc1c(Cl)cccc1NC(=S)NC1CCCC1,-5.0%,20µM*,?,i,-18.3%
COc1cc(/C=C/c2ccnc3ccccc23)cc(OC)c1OC,-7.7%,.,.,.,.
O=C(c1ccc(CSc2nc3ccncc3n2Cc2ccccc2F)cc1)N1CCCCC1,.,8.1%,i,i,.
O=C(NCc1nc2cccnc2n1Cc1ccc(F)cc1)c1ccccc1C(F)(F)F,.,8.7%,i,i,.
Cc1cccc(C(=O)O/N=C(\c2ccccc2)c2cccnc2)c1,9.4%,12.6µM*,i,i,19.2%
SMILES,aSyn rescue,TDP43 rescue,Abeta yeast res,FUS suppressor,Mito fusion act
CC1(C(=O)Nc2ccc3c(c2)OCCO3)CN(S(C)(=O)=O)CC(=O)N1CC(F)(F)F (configuration not stated),-5.2%,0.1%,i,i,.
CCCCCCCCN1C(=O)[C@@H](CC(=O)N2CCN(C(=O)C3CC3)CC2)C[C@@]2(C(=O)OC)C1=C[C@H](COCc1ccccc1)O[C@@H]2C,.,.,.,28.2µM*,.
COc1cccc(CNC(=O)COC(=O)c2cc([N+](=O)[O-])ccc2N2CCCC2)c1,3.7%,35.5µM*,i,.,5.8%
C[C@@]12C(=O)Nc3ccc(F)cc3C(=O)N1[C@H]1c3cc(Cl)ccc3OC[C@@H]1[C@@H]2c1ccccc1,-3.0%,17.8µM*,i,i,.
CCc1ccc(NC(=O)Cn2nnc(C(=O)NCc3ccc(C)cc3)c2N)cc1,.,0.0%,i,i,.
C=CCn1c(SCc2ccc(C#N)cc2)nnc1-c1ccco1,.,.,.,i,.
CCc1c(C)c2c(C)nn(-c3ccccc3)c2oc1=O,6.6%,25.1µM*,i,i,20.6%
COc1ccc(Br)cc1C(=O)Nc1cccc(NC(=O)c2ccco2)c1,0.4%,8.91µM*,i,.,?
CC(=O)Nc1ccc(NC(=O)c2ccc(-c3c(C)noc3C)c3ccoc23)cc1,3.4%,16.5%,i,i,.
COc1ccc(C(=O)NC2CCCc3ccccc32)c(OC)c1OC (configuration not stated),13.3%,?,i,i,?
Cc1ccc(-c2csc(-c3ccncc3)n2)cc1,9.3%,?,i,i,-22.3%
Cc1cc(C)cc(NC(=O)Cn2c(=O)n(-c3ccc(C)c(C)c3)c(=O)c3oc4ccccc4c32)c1,.,7.1%,i,i,.
CCOC(=O)C1CCCN(C2CC(=O)N(c3ccc(C(C)C)cc3)C2=O)C1 (configuration not stated),5.6%,35.5µM*,i,i,-19.5%
COc1ccc2c(c1)C1C=CCC1C(c1cc3c(cc1Br)OCO3)N2 (configuration not stated),-7.4%,14.6%,i,i,1.3%
N#Cc1ccccc1Cn1c(=O)n(CCCC(=O)NCc2ccc3c(c2)OCO3)c(=O)c2sccc21,.,15.7%,i,i,.
CCOc1ccc(NC(=S)NC(=O)c2c(Br)cnn2C)c([N+](=O)[O-])c1,-4.4%,15.8µM*,i,i,?
COc1ccc(NC(=O)c2nn(C)c3c2CSc2ccc(C)cc2-3)cc1OC,.,22.4µM*,i,i,.
COc1ccc(Cn2cc(C(=O)c3ccc(Cl)cc3)c(=O)c3cc4c(cc32)OCO4)cc1,.,6.5%,i,i,.
O=C1c2ccccc2-c2onc3ccc(Oc4ccccc4)c1c23,?,7.08µM*,i,.,8.7%
O=C(Cn1c(=O)n(Cc2ccc(F)cc2)c(=O)c2sc3ccccc3c21)Nc1ccc(F)cc1F,2.5%,28.0%,i,i,.
Nc1ccccc1SCc1csc(-c2ccc(Cl)cc2)n1,-24.0%,12.6µM*,i,i,-40.6%
COC(=O)[C@]12C[C@H](CC(=O)N3CCC(c4ccccc4)CC3)C(=O)N(Cc3ccccc3)C1=C[C@H](COCc1ccccc1)O[C@@H]2C,.,.,.,12.6µM*,.
Nc1ccc2nc(SCc3ccccc3F)sc2c1,29.4%,12.6µM*,i,i,18.3%
COc1ccccc1-c1noc(CSc2nc3ccc(C)cc3[nH]2)n1,.,?,i,i,.

# Screens from PubChem.
